Results on 25 compounds are retold here after PubChem BioAssay (EPA / NIEHS).

Values joined by “and” are separate entries in the source; they are usually repeats but may differ in a detail not shown here. Equal entries are not always repeated. Active and inactive are the calls of the source. Rule for the calls: active = hit-call score of the fitted dose curve at least 0.9, where 1 is the maximum; inactive = score below 0.9.

Read-out in test [1]: Matrix Metallopeptidase 1 (MMP1), MMP1 (gene 4312)
Description: BSK_MyoF_MMP1: BioMAP Diversity Plus: MyoF Assay for Matrix Metallopeptidase 1 (MMP1) Biomarker Activity (AID 2284268). The settings on record: primary human lung fibroblasts. The method in brief: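 Human lung fibroblast primary cells; MMP1 measured by ELISA 24 h after dosing, fitted in the positive direction relative to DMSO. Parallel SRB staining (0.1%, after 10% TCA fixation, 560 nm) assesses overt cytotoxicity.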

Read-out in test [2]: TIMP metallopeptidase inhibitor 1 (TIMP1), TIMP1 (gene 7076)
Description: BSK_MyoF_TIMP1: BioMAP Diversity Plus: MyoF Assay for TIMP metallopeptidase inhibitor 1 (TIMP1) Biomarker Activity (AID 2284269). The settings on record: primary human lung fibroblasts. The method in brief: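 TIMP-1 levels were determined by ELISA in human lung fibroblasts treated for 24 h. DMSO served as negative control and baseline for upward curve fitting.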

Read-out in test [3]: Matrix Metallopeptidase 1 (MMP1), MMP1 (gene 4312)
The test is described as follows: BSK_BF4T_MMP1: BioMAP Diversity Plus: BF4T Assay for Matrix Metallopeptidase 1 (MMP1) Biomarker Activity (AID 2284270). The settings on record: primary human bronchial epithelial cells with fibroblasts. The method in brief: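 MMP-1 quantified by ELISA in primary human bronchial epithelial/dermal fibroblast co-cultures, 24 hours post-dosing, with DMSO as baseline; parallel sulforhodamine B staining (560 nm) tracks overt cytotoxicity.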

Read-out in test [4]: Matrix Metallopeptidase 3 (MMP3), MMP3 (gene 4314)
Description: BSK_BF4T_MMP3: BioMAP Diversity Plus: BF4T Assay for Matrix Metallopeptidase 3 (MMP3) Biomarker Activity (AID 2284271). The conditions noted are these: primary human bronchial epithelial cells with fibroblasts. As to the method:
(§1) BSK_BF4T is a cell-based, multiplexed-readout assay that uses bronchial epithelial cells and dermal fibroblasts, a human vascular primary cell, with measurements taken at 24 hours after chemical dosing in a microplate: 96-well plate.BSK_BF4T_MMP3 is an assay component measured in the BSK_BF4T assay. It measures MMP-3 antibody related to regulation of gene expression using ELISA technology.Data from the assay component BSK_BF4T_MMP3 was analyzed at the endpoint, BSK_BF4T_MMP3, in the positive analysis fitting direction relative to DMSO as the negative control and baseline of activity. Using a type of binding reporter, gain or loss-of-signal activity can be used to understand protein changes. […]
(§2) The levels of cell surface (or secreted, indicated by the prefix "s") biomarker endpoints were measured by ELISA. Overt cytotoxicity to cells in confluent adherent cultures (all systems other than the BT system) was assessed by measuring total protein levels using sulforhodamine B (SRB) staining in parallel cultures at the time of biomarker measurements, indicated as SRB endpoints. For proliferation assays for adherent cell types, individual cell types are cultured at sub-confluence and relative cell numbers quantified by SRB staining at time points optimized for each system (48 h: 3C and CASM3C systems; 72 h: BT and HDF3CGF systems; 96 h: SAg system). […] Plates were read after 6 h.

Read-out in test [5]: Tissue plasminogen activator (tPA), PLAT (gene 5327)
The test is described as follows: BSK_BF4T_tPA: BioMAP Diversity Plus: BF4T Assay for Tissue plasminogen activator (tPA) Biomarker Activity (AID 2284272). The conditions noted are these: primary human bronchial epithelial cells with fibroblasts. In a few lines: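 tPA level quantified by ELISA at 24 h post-treatment in bronchial epithelial/dermal fibroblast co-cultures, gain of signal scored against DMSO baseline. Parallel cultures stained with 0.1% SRB (560 nm) to flag overt cytotoxicity.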

Read-out in test [6]: Plasminogen Activator Inhibitor-1 (PAI1), SERPINE1 (gene 5054)
Description: BSK_BF4T_PAI1: BioMAP Diversity Plus: BF4T Assay for Plasminogen Activator Inhibitor-1 (PAI1) Biomarker Activity (AID 2284273). The conditions noted are these: primary human bronchial epithelial cells with fibroblasts. In a few lines: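 PAI-1 levels quantified by ELISA 24 h post-dosing in bronchial epithelial cell plus dermal fibroblast cultures. Signal gain referenced to DMSO baseline. Sulforhodamine B total-protein staining of parallel wells checked cytotoxicity.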

Test [7] is described as follows: BSK_BF4T_SRB: Viability Assessment in the BioMAP Diversity Plus: BF4T Assay (AID 2284274). The conditions noted are these: primary human bronchial epithelial cells with fibroblasts. As for the experimental part: BSK_BF4T is a cell-based, multiplexed-readout assay that uses bronchial epithelial cells and dermal fibroblasts, a human vascular primary cell, with measurements taken at 24 hours after chemical dosing in a microplate: 96-well plate.BSK_BF4T_SRB is an assay component measured in the BSK_BF4T assay. It measures 0.1% sulforhodamine related to cell death using Sulforhodamine staining technology.Data from the assay component BSK_BF4T_SRB was analyzed at the endpoint, BSK_BF4T_SRB, in the positive analysis fitting direction relative to DMSO as the negative control and baseline of activity. Using a type of viability reporter, gain or loss-of-signal activity can be used to understand protein changes. […]
as §2

Read-out in test [8]: urokinase Plasminogen Activator (uPA), PLAU (gene 5328)
Description: BSK_BF4T_uPA: BioMAP Diversity Plus: BF4T Assay for urokinase Plasminogen Activator (uPA) Biomarker Activity (AID 2284275). The conditions noted are these: primary human bronchial epithelial cells with fibroblasts. As for the experimental part: as §1, with “plate.BSK_BF4TA” for “plate.BSK_BF4T_MMP3”, “uPA” for “MMP-3”, “BSK_BF4TA” for “BSK_BF4T_MMP3”, “BSK_BF4TA,” for “BSK_BF4T_MMP3,”
as §2

Read-out in test [9]: Matrix Metallopeptidase 9 (MMP9), MMP9 (gene 4318)
The test is described as follows: BSK_BF4T_MMP9: BioMAP Diversity Plus: BF4T Assay for Matrix Metallopeptidase 9 (MMP9) Biomarker Activity (AID 2284276). The conditions noted are these: primary human bronchial epithelial cells with fibroblasts. In a few lines: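 MMP-9 levels were measured by ELISA after 24 h exposure of bronchial epithelial cell/dermal fibroblast co-cultures, with DMSO as baseline. Parallel cultures were stained with 0.1% SRB after TCA fixation, read at 560 nm, to flag overt cytotoxicity.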

Read-out in test [10]: Interleukin-8 (IL8), CXCL8 (gene 3576)
Description: BSK_IMphg_IL8: BioMAP Diversity Plus: IMphg Assay for Interleukin-8 (IL8) Biomarker Activity (AID 2284277). The settings on record: primary human endothelial cells with macrophages. In a few lines:
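IL-8 levels were measured by ELISA 24 h after dosing in primary human venular endothelial cell–macrophage cultures, referenced to DMSO; parallel SRB staining monitored overt cytotoxicity.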

Take `CCCCCCCCC(CO)CCCCCC` (centres undefined): the outcome in test [1] and in test [2] was inactive.

Regarding `C=CC(=O)NC(C)(C)C`, the result in test [1] was inactive.

Regarding `CCCCCCCO`, in test [1], the result was inactive.

As for `C=CC(=O)OCCCCCCOC(=O)C=C`, the AC50 is 4.83 µM (active) in test [1] and 29.4 µM (active) in [2].

For `CC(C)[N+](C)(CCOC(=O)C1c2ccccc2Oc2ccccc21)C(C)C`, the result in test [1] was inactive.

In the case of `Oc1ccc(/C=C/c2cc(O)cc(O)c2)cc1`, in [1], the result was inactive.

With `O=C(O)C(F)(F)C(F)(F)C(F)(F)C(F)(F)C(=O)O`, the result in test [1], in [3], in [4], in [5], in test [6] and in test [7] was inactive. In addition, the outcome in test [8], in test [9] and in [10] was inactive.

Take `CC/C=C\CCOC(=O)c1ccccc1O`: the result in [1] was inactive. Also, the AC50 in [2] is 35.5 µM (active).

Take `CC1(C)CC(O)CC(C)(C)N1[O]`: in test [1], the result was inactive.

On to `CC=C(C)C=CC=C(C)C`, for which the result in [1] was inactive.

For `Fc1ccc(Br)cc1`, the outcome in [1] was inactive.

For the compound `COC(OC)(C(=O)c1ccccc1)c1ccccc1`, in [1], the outcome was inactive.

Consider `CC(Cl)COP(=O)(OCC(C)Cl)OCC(C)Cl` (centres undefined), for which the outcome in [1] and in test [2] was inactive.

As to `O=C1CCCCCCCCCCCN1`, the result in [1] was inactive.

Take `CCOC(=O)C1=NN(c2ccc(Cl)cc2Cl)C(C)(C(=O)OCC)C1` (centres undefined): in [1], the outcome was inactive.

Regarding `COc1ccc(C(=O)c2ccccc2)c(O)c1`, in [1], the outcome was inactive.

As to `C[N+](C)(C)CCCNS(=O)(=O)C(F)(F)C(F)(F)C(F)(F)C(F)(F)C(F)(F)C(F)(F)C(F)(F)C(F)(F)F`, the AC50 in test [1] was 49.2 µM (active) and 41 µM (active); in test [4], 52.2 µM (active) and 51.4 µM (active); in [5], 8.18 µM (active) and 7.16 µM (active); in test [9], 9.46 µM (active) and 30 µM (active); in [10], 43 µM (active) and 30 µM (active). The outcome in test [3], in test [6], in [7] and in test [8] was inactive.

In the case of `CCCCCCOC(=O)CCCCC(=O)OCCCCCC`, the result in test [1] was inactive.

With `CCCCCC1=CCCC1=O`, the outcome in [1] was inactive.

For the compound `CCCCC1C(=O)N(c2ccccc2)N(c2ccccc2)C1=O`, the outcome in test [1] was inactive.

Turning to `CC(c1cc(C(C)(C)C)cc(C(C)(C)C)c1O)c1cc(C(C)(C)C)cc(C(C)(C)C)c1O`, the outcome in test [1] and in test [2] was inactive.

With `CCC1(C)C(=O)N(Cl)C(=O)N1Cl` (centres undefined), the result in [1] was inactive.

With `C=C(C)C(=O)OCCCCCCCCCCCC`, the result in test [1] and in [2] was inactive.

As for `c1ccc2sc(SSN3CCOCC3)nc2c1`, the half-maximal activity concentration (AC50) was 4.91 µM (active) in [1] and 31.5 µM (active) in test [2].

In the case of `CCN1CN(CC)CN(CC)C1`, the result in test [1] and in test [2] was inactive.

The term AC50 denotes the concentration giving half of the maximal activity seen.
